# The panel holds about 83,000 compounds, 20% with a hit somewhere; the sample as a whole holds those more often.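 Single-dose data. Exposure time 48 hours. Values below 10 considered active.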 A number with no mark means an inactive call. Calls of active or inactive are those of the source.
# What was measured:
# Assay in all cases: NCI-60 one-dose screen, 48 h (100 = growth as untreated, 0 = no growth, -100 = all killed)
# Conditions in all cases: 10 µM unless noted
# [1] = system: SR leukemia
# [2] = system: RPMI-8226 leukemia
# [3] = system: OVCAR-8 ovarian
# [4] = system: OVCAR-5 ovarian
# [5] = system: OVCAR-4 ovarian
# [6] = system: SK-OV-3 ovarian
# [7] = system: IGROV1 ovarian
# [8] = system: OVCAR-3 ovarian
# [9] = system: HS 578T breast
# [10] = system: NCI/ADR-RES ovarian
# [11] = system: T-47D breast
# [12] = system: BT-549 breast
# [13] = system: MDA-MB-435 melanoma
# [14] = system: SW-620 colon
# [15] = system: HCT-116 colon
# [16] = system: HCC-2998 colon
# [17] = system: KM12 colon
# [18] = system: MCF7 breast
Compound,growth [1],growth [2],growth [3],growth [4],growth [5],growth [6],growth [7],growth [8],growth [9],growth [10],growth [11],growth [12],growth [13],growth [14],growth [15],growth [16],growth [17],growth [18]
COc1ccc2cc(Cn3cc[n+](Cc4ccc5ccccc5c4)c3)ccc2c1,9.3% (active),1.54% (active),8.73% (active),45.6%,8.75% (active),29.8%,-9.16% (active),4.18% (active),46.3%,102%,-4.51% (active),11.8%,7% (active),44.4%,33.7%,26.7%,-23.2% (active),–
O=C(Nc1ccccc1O)c1ccccc1Nc1ccnc(C(F)(F)F)c1,76%,56.5%,100%,99.9%,95.8%,100%,79.5%,97.6%,96.4%,90.7%,88.4%,112%,115%,102%,84.2%,107%,102%,–
Cc1ccc(Nc2nc(-c3ccc(F)cc3)c(C#N)c(=O)n2C)cc1,62.3%,89.4%,67.3%,63.4%,51%,60.1%,67.5%,61.5%,44.8%,76.2%,35.5%,52.8%,74.7%,68.9%,53.4%,86.2%,87.7%,56.1%
COc1cc2c(c(OC)c1OC)C(=O)N[C@@H]1[C@@H](O)[C@@H](O)[C@H](O)C[C@@H]21,95.6%,102%,97.3%,106%,107%,99.9%,111%,112%,108%,108%,100%,110%,110%,109%,98.9%,101%,108%,–
CC(C)c1ccc(C(=O)Nc2sc3cc(O)ccc3c2C#N)cc1,0.658% (active),21.2%,51.2%,87.8%,58%,50.2%,31.1%,16.4%,26.6%,11.2%,36.4%,20.8%,-42.9% (active),28.7%,15%,60.3%,21%,–
O=C(NCc1ccc2c(c1)OCO2)NCC1CCCC(CNC(=O)NCc2ccc3c(c2)OCO3)C1 (centres undefined),95.2%,102%,100%,108%,96.1%,99.1%,106%,108%,97.1%,104%,86.7%,96.3%,95.9%,–,101%,102%,105%,101%
COC(=O)c1c2c(n3ccc(C)cc13)C(=O)c1ccccc1C2=O,45.9%,61.1%,60.2%,116%,81.7%,103%,64.5%,67.6%,77.7%,72.8%,82%,69.7%,93.4%,–,41.6%,94.6%,59.4%,55.9%
Clc1nn2c(Cn3cnc4c(NCc5ccccc5)ncnc43)nnc2c2ccccc12,17.2%,37.7%,33.2%,74.2%,37.9%,-18.5% (active),24.8%,45.8%,40.1%,40.6%,18.2%,25.8%,30.6%,–,21.9%,56.1%,58.9%,62.1%
CC1CN=C(c2cccc(-c3ccc(-c4ccccc4)o3)c2)N1 (centres undefined),-9.42% (active),-26.3% (active),33.7%,-5.49% (active),43.1%,18.4%,31%,10.6%,17.4%,28.3%,-31.8% (active),50.8%,-75.8% (active),-40.6% (active),-67.9% (active),-65.4% (active),-8.35% (active),–
CN1CCN(Cc2ccc(NC(=O)c3cncc(C#Cc4cncc5ncccc45)c3)cc2C(F)(F)F)CC1,-37.7% (active),9.58% (active),28.1%,25.2%,17.3%,-3.03% (active),1.13% (active),36.3%,-5.88% (active),30.9%,60.9%,38.6%,10.6%,–,-58.3% (active),13.9%,10.7%,13.7%
CCCCCCC(=O)Nc1ncc(Cc2ccc(C)cc2)s1,20.4%,40.1%,45.5%,58.1%,50.1%,31.8%,44.2%,8.65% (active),21.7%,29%,35.4%,59.1%,-25.9% (active),22.4%,33.3%,70.3%,30.7%,–
O=C(CN1CCN(c2cc3c(cc2F)c(=O)c(C(=O)O)cn3C2CC2)CC1)N/N=C/c1ccncc1,107%,93.2%,97.5%,98.2%,98.9%,102%,108%,96.9%,101%,107%,96.8%,95.7%,97.5%,–,104%,110%,101%,92.4%
COc1ccc(C2C(C#N)=C(N)Oc3c2sc2c(Br)cccc32)cc1 (centres undefined),8.82% (active),12.5%,35.1%,50.5%,64.4%,35.2%,42.7%,10.6%,41.8%,6.27% (active),27.2%,34.4%,-18.1% (active),–,22.4%,56.8%,27.5%,13.1%
COc1ccccc1-n1c(-c2cc(O)ccc2C)cn2c3c(=O)[nH]c(=O)n(C)c3nc12,86.2%,90.7%,66.5%,95.3%,98.2%,47.4%,10.3%,65.3%,20.4%,101%,87.8%,100%,104%,106%,86.5%,98.6%,108%,–
Cc1ccc(-c2nc(C(Cl)Cl)nc3cc(C)nn23)cc1,9.7% (active),33.4%,14.7%,2.16% (active),-21.5% (active),-12.7% (active),6.31% (active),-24.3% (active),-11.4% (active),6.39% (active),40.9%,55.5%,12%,–,6.95% (active),-69.3% (active),-9.44% (active),20.6%
O=C(CCCCCCN1CC(=O)N2[C@@H](C3CCCCC3)c3[nH]c4ccccc4c3C[C@H]2C1=O)NO,11.5%,39.5%,54.1%,66.6%,84.6%,71.5%,29%,71.1%,70.2%,105%,44.2%,80.6%,60.6%,47%,27%,94%,81.3%,–
C#CCn1cnc2c(Nc3cccc(NC(=O)CCl)c3)ncnc21,9.78% (active),10.4%,50%,43.7%,26.9%,49.6%,7.54% (active),31.6%,50%,49.1%,34.7%,35.1%,22.6%,–,12.9%,77.6%,–,14.1%
